Records with an inconclusive call do not appear. Entries that show only a call come without a potency. The source made the active and inactive calls. Calls come from the whole dose curve; as a rule, active = well fitted cell-killing curve with a large enough effect in the repeat runs; inconclusive = weak or mixed curves, or effect the other way; inactive = flat fitted curve, though single readings scatter.
assay: cAMP Responsive Elements (CRE) small molecule agonists, cell-based qHTS assay: qHTS cell viability counter screen (AID 2060914); settings: CRE-bla HEK293T viability, CellTiter-Glo luminescence, 5 h; series mostly up to 92.4 µM;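 note: viability read after 3 h of compound exposure; nearly all actives have a fitted effect of over 50% in size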
From the text: National Center for Advancing Translational Sciences [NCATS]
Division of Preclinical Innovation [DPI]
U.S. Environmental Protection Agency [EPA]
National Institutes of Environmental Health Sciences [NIEHS]
National Toxicology Program [NTP]
U.S. Food and Drug Administration [FDA]
CREB (cyclic-AMP Responsive Element Binding Protein) is a cellular transcription factor. It binds to certain DNA sequences called cAMP Responsive Elements (CRE) and regulates the transcription of the genes. […] This cell line can be used to find agonists/antagonists of the cyclic AMP signaling pathway. The activation of the report gene under culture conditions can be detected by fluorescence intensity. This cell line has been used to screen the Tox21 10K compound library to identify agonists that induce oxidative stress. The cytotoxicity of the Tox21 compound library against the CRE-bla cell line was tested in parallel by measuring the cell viability using CellTiter-Glo assay (Promega, Madison, WI) in the same wells.
Tox21 Assay Protocol Summary:
CRE-bla Hek 293T cells were suspended in assay medium (DMEM containing 10% dialyzed FBS, 0.1 mM NEAA, 1 mM sodium pyruvate and 25 mM HEPES) and dispensed at 2,000 cells/5 uL /well into 1536-well black wall/clear bottom plates using a Multidrop Combi (ThermoFisher Scientific, Waltham, MA) dispenser. After the assay plates were incubated at 37 C/5% CO2 for 18 hrs, 23 nL of compounds dissolved in DMSO, positive controls or DMSO only was transferred to the assay plate by a pintool workstation (Kalypsys, San Diego, CA). After the plates were incubated at 37 C/5% CO2 for 3 hrs, 1 uL of LiveBLAzer B/G FRET substrate (Invitrogen, Carlsbad, CA) was added to each well using Bioraptr Flying Reagent Dispenser (FRD, Aurora Discovery, San Diego, CA). The plates were incubated at room temperature for 2 h, then fluorescence intensities were measured using an Envision plate reader (PerkinElmer, Shelton, CT) at Excitation 405nm, Emission 460nm and 530nm. The % activity was determined from the ratio of 460nm/530nm. For cell viability readout that measures cytotoxicity, 4 uL /well of CellTiter-Glo reagent was added into the assay plates using Bioraptr FRD. After 30 min incubation at room temperature, the luminescence intensity in the assay plates was measured using a ViewLux (PerkinElmer, Shelton, CT) plate reader.

| SMILES | Potency |
| --- | --- |
| NC(=O)c1c(Cl)cccc1Cl | inactive |
| CC(C)(C)C(=O)C(Oc1ccc(Cl)cc1)n1ccnc1 (stereo not given) | inactive |
| CCCOCCC | inactive |
| COc1ccc(/C=C/c2cc(OC)cc(=O)o2)cc1 | inactive |
| C=CC(=O)Nc1cc2c(Nc3ccc(F)c(Cl)c3)ncnc2cc1OCCCN1CCOCC1 | inactive |
| O=C(/C=C/c1ccc(O)c(O)c1)O[C@@H]1C[C@](O)(C(=O)O)C[C@@H](O)[C@H]1O | inactive |
| C/C(=N\O)[C@@H](C)NCC(C)(C)CN[C@H](C)/C(C)=N/O | inactive |
| C=C(C)C(=O)OCCOCCOC(=O)C(=C)C | inactive |
| NCCC(O)(P(=O)(O)O)P(=O)(O)O | inactive |
| O=S(=O)(O)c1ccc(O)c2ncccc12 | inactive |
| COCCOCCOCCOC | inactive |
| CCCCCCCCCOC(=O)CCCCC(=O)OCCCCCCC | inactive |
| NC(=O)c1ccc([N+](=O)[O-])cc1Cl | inactive |
| OCCOCCOCCOCCOCCO | inactive |
| O=C1c2ccccc2C(=O)c2c(O)ccc(O)c21 | inactive |
| CC(C)NCC(O)COc1ccc(COCCOC(C)C)cc1 (stereo not given) | inactive |
| SCCCCCCCCS | inactive |
| Nc1cc([N+](=O)[O-])ccc1O | inactive |
| c1ccc(CNc2ncnc3nc[nH]c23)cc1 | inactive |
| Cc1ccc(N)c(S(=O)(=O)O)c1 | inactive |

| SMILES | Potency |
| --- | --- |
| CC(C)=CCOC(=O)c1ccccc1 | inactive |
| NC(=O)N/N=C/c1ccc([N+](=O)[O-])o1 | inactive |
| O=C(O)[C@H](O)[C@@H](O)[C@H](O)[C@H](O)CO | inactive |
| CCCCCCCCCCCCS | inactive |
| CNCCc1ccccn1 | inactive |
| CCN(Cc1cccc(S(=O)(=O)O)c1)c1ccc(C(=C2C=CC(=[N+](CC)Cc3cccc(S(=O)(=O)[O-])c3)C=C2)c2ccccc2)cc1 | inactive |
| CCOC(=O)CC(O)(CC(=O)OCC)C(=O)OCC | inactive |
| Cc1ccc(C)c(O)c1 | inactive |
| O=C(NCCc1c[nH]c2ccccc12)c1cccnc1 | inactive |
| Nc1ccccc1O | inactive |
| CC1(C)CO[C@@H](CC(=O)O)CN1 | inactive |
| CCCC(=O)OCCc1ccccc1 | inactive |
| CCCCCCCCCC(C)C=O (stereo not given) | inactive |
| Clc1ccc2n[nH]nc2c1 | inactive |
| NC(=O)c1cn(Cc2c(F)cccc2F)nn1 | inactive |
| O=C(CN1CCNCC1)NC1CCCCC1 | inactive |
| CCOCCO | inactive |
| CCN(CCC#N)c1ccccc1 | inactive |
| COc1ccc(CCC(C)=O)cc1 | inactive |
| CN(C)c1nc(N(C)C)nc(N(C)C)n1 | inactive |

— PubChem BioAssay (Tox21)
